Experimental findings from PubChem BioAssay are described below.

The source made the active and inactive calls. Unless noted, the rule behind the calls is not given here.

In experiment [1] the test system is Wnt5a (protein binding on small-molecule microarray). Nature of the experiment: Wnt5a binders on small-molecule microarray, primary screen, biophysical, 635/667 nm fluorescence (AID 1142).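 Note: fluorescence read at 667 nm with signal to noise per printed feature.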 The settings on record: 635 nm fluorescence, higher = more signal.
The nature of experiment [2]: cell viability in Huh7 cells, primary screen, cytotoxicity control for HCV replication inhibitor project, CellTiter-Glo luminescence, basal, 48 h (AID 1143).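 Note: Huh7 hepatoma cells carrying a hepatitis C replication reporter with no stimulus; test concentration not given here.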 The settings on record: Huh7 HCV replicon, higher = more signal, called active from +8 up or from −8 down. (In general: In ATP-based viability assays light output follows the ATP content of the culture.)
Experiment [3] can be described thus: P. aeruginosa biofilm formation inhibitors, primary screen, PAO1 strain, BacTiter-Glo luminescence, LB-PBS (AID 1144). The settings on record: 12 h, higher = more signal.
Experiment [4] can be described thus: CREB reporter modulators without forskolin, primary screen, cell-based, PC12, CRE-LacZ reporter, unstimulated (AID 1145). The settings on record: no forskolin, luminescence, 4.5 h, higher = more signal, called active from +8 up or from −8 down.
A short description of experiment [5]: CREB reporter modulators under forskolin, primary screen, cell-based, PC12, CRE-LacZ reporter, forskolin-stimulated (AID 1146).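 Note: PC12 cells with 6xCRE LacZ reporter stimulated by forskolin 10 µM; beta-galactosidase reporter signal reflecting CREB driven transcription.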 The following applies: luminescence, 4.5 h, higher = more signal, called active from +8 up or from −8 down.
Experiment [6] deals with Streptavidin (Streptomyces avidinii) (UniProt P22629). Nature of the experiment: streptavidin binders on small-molecule microarray, primary screen, artefact control for SMM compound annotation, biophysical, 635/667 nm fluorescence (AID 1147).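 Note: signal reflects streptavidin binding to arrayed compounds as a control protein.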 The following applies: streptavidin binding, higher = more signal.
The nature of experiment [7]: small-molecule binders of probe aInhba, primary screen, biochemical, small-molecule microarray, 635/667 nm fluorescence (AID 1148).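 Note: score merges 667nm spot fluorescence with signal-to-noise for antibody binding to printed compounds.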 The settings on record: higher = more signal.
For experiment [8], the target named is Torsin-1A (Homo sapiens) (UniProt O14656). As to the kind of experiment: torsin A binders from cell lysate, primary screen, small-molecule microarray, wild-type, 635/667 nm (AID 1149). The settings on record: COS7 hTOR1A-WT lysate, 635 nm fluorescence, higher = more signal.
Experiment [9] shares this target. As to the kind of experiment: small-molecule binders of mutant TOR1A in lysate, primary screen, cell lysate, small-molecule microarray, COS7 lysate, 635/667 nm fluorescence (AID 1150).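 Note: score pools 667 nm emission and signal to noise measuring lysate protein binding.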 The following applies: COS7 hTOR1A mutant lysate, 635 nm fluorescence, higher = more signal.
Experiment [10] concerns Sonic hedgehog protein (Shh). As to the kind of experiment: small-molecule binders of Shh protein, primary screen, biochemical, small-molecule microarray, 635/667 nm fluorescence (AID 1151).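 Note: Shh protein binding to compounds spotted on small-molecule microarray slides; score combines spot fluorescence intensity with signal-to-noise across triplicate slides.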 The following applies: small-molecule microarray binding, 635 nm fluorescence; higher = more signal.
The nature of experiment [11]: E. coli DRC41 culture turbidity changes, primary screen, E. coli filamentation inducer project, strain DRC41, OD650, 48 h (AID 1152).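 Note: E. coli MC1000 strain DRC41 lacking acrAB efflux pump and sulA.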 The settings on record: E. coli DRC41 (acrAB sulA), higher = more signal, called active from +8 up or from −8 down.
A short description of experiment [12]: small-molecule binders of probe aLefty1, primary screen, biochemical, small-molecule microarray, 635/667 nm fluorescence (AID 1153).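 Note: score merges spot fluorescence with signal-to-noise ratio from the scanned slide images.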 The settings on record: higher = more signal.
Experiment [13] can be described thus: PSAC antagonists in infected red cells, primary screen, cell-based, P. falciparum Indochina, OD700, 1 h (AID 1154). The settings on record: P. falciparum Indochina infected RBC osmotic lysis, higher = more signal, called active from +8 up or from −8 down.
Experiment [14] in a line: PSAC antagonists in infected red cells, primary screen, cell-based, P. falciparum Indochina, OD700, 2 h (AID 1155).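 Note: lysis reports solute entry through the parasite surface anion channel PSAC; channel blockers reduce lysis of infected cells.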 The following applies: P. falciparum Indochina infected erythrocytes, osmotic lysis OD700; higher = more signal, called active from +8 up or from −8 down.
Experiment [15] is described as follows: osmotic lysis modulators in infected erythrocytes, primary screen, PSAC antagonist project, cell-based, P. falciparum Indochina, OD700, 3 h (AID 1156). The following applies: higher = more signal, called active from +8 up or from −8 down.
Experiment [16] in a line: PSAC antagonists in infected red cells, primary screen, cell-based, P. falciparum Indochina, OD700, 18 h (AID 1157). The following applies: P. falciparum Indochina infected erythrocytes, osmotic lysis OD700, 18 h; higher = more signal, called active from +8 up or from −8 down.
A short description of experiment [17]: modulators of S6 phosphorylation in cells, primary screen, cell-based, A549, cytoblot, luminescence, serum-stimulated (AID 1158).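 Note: serum-stimulated A549 lung adenocarcinoma cells; signal is phosphorylated S6 detected by cytoblot immunostaining with HRP secondary.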 The following applies: A549 phospho-S6 cytoblot, 5 h, higher = more signal.
Experiment [18] concerns the target NADPH oxidase 2 (Homo sapiens) (UniProt P04839). As to the kind of experiment: NOX2-dependent H2O2 signal modulators, primary screen, NOX inhibitor project, cell-based, HEK293-NOX2, PMA-stimulated, Amplex Red fluorescence (AID 1159). Note: test concentration not given here. The following applies: 45 min, higher = more signal, called active from +8 up or from −8 down.
For experiment [19], the target named is NADPH oxidase 4 (Homo sapiens) (UniProt Q9NPH5). Nature of the experiment: NOX4-dependent H2O2 signal modulators, primary screen, NOX inhibitor project, cell-based, HEK293-NOX4, tetracycline-induced, Amplex Red fluorescence (AID 1160). The following applies: 45 min, higher = more signal, called active from +8 up or from −8 down.
Experiment [20] concerns the target NADPH oxidase 5 (Homo sapiens) (UniProt Q96PH1). Nature of the experiment: NOX5-dependent H2O2 signal modulators, primary screen, NOX inhibitor project, cell-based, HEK293-NOX5, Amplex Red fluorescence (AID 1161). The following applies: HEK293-NOX5, ionomycin, 45 min, higher = more signal.

Chain of Streptavidin (Streptomyces avidinii) (P22629 whole entry, looked up): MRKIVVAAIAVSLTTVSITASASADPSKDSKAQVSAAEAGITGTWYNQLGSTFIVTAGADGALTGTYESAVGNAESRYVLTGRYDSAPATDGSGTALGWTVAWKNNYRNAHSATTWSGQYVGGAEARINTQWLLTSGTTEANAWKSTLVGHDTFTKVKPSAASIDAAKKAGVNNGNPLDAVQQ
Chain of NADPH oxidase 2 (Homo sapiens) (P04839 whole entry, looked up): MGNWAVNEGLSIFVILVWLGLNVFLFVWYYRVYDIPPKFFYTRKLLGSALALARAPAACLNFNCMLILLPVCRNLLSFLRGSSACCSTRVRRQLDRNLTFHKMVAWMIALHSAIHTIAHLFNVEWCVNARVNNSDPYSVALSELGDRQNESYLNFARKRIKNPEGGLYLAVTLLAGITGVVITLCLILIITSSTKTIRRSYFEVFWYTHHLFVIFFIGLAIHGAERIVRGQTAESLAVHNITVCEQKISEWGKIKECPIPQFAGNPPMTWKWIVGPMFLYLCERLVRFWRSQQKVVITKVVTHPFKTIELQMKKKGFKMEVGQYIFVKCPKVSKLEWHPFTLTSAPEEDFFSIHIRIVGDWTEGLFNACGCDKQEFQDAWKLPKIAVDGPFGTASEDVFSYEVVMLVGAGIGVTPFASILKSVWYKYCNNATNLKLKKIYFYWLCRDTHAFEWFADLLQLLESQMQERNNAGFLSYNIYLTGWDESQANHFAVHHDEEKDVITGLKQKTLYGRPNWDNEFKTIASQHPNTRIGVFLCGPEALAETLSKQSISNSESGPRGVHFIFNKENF
Chain of NADPH oxidase 4 (Homo sapiens) (Q9NPH5 whole entry, looked up): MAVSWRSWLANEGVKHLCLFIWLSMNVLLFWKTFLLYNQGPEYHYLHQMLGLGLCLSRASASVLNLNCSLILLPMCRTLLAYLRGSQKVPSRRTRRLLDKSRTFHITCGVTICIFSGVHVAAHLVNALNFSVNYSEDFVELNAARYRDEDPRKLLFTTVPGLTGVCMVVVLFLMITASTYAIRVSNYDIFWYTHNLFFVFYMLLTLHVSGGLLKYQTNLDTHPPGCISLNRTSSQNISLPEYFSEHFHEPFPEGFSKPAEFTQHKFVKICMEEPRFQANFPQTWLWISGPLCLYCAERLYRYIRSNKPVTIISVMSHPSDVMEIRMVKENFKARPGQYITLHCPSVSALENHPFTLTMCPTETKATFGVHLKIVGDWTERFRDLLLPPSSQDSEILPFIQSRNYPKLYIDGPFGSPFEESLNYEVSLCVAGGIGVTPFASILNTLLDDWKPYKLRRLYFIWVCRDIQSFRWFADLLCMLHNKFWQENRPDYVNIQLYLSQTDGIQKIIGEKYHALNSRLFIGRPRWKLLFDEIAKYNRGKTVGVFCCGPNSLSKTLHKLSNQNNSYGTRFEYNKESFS
Chain of NADPH oxidase 5 (Homo sapiens) (Q96PH1 whole entry, looked up): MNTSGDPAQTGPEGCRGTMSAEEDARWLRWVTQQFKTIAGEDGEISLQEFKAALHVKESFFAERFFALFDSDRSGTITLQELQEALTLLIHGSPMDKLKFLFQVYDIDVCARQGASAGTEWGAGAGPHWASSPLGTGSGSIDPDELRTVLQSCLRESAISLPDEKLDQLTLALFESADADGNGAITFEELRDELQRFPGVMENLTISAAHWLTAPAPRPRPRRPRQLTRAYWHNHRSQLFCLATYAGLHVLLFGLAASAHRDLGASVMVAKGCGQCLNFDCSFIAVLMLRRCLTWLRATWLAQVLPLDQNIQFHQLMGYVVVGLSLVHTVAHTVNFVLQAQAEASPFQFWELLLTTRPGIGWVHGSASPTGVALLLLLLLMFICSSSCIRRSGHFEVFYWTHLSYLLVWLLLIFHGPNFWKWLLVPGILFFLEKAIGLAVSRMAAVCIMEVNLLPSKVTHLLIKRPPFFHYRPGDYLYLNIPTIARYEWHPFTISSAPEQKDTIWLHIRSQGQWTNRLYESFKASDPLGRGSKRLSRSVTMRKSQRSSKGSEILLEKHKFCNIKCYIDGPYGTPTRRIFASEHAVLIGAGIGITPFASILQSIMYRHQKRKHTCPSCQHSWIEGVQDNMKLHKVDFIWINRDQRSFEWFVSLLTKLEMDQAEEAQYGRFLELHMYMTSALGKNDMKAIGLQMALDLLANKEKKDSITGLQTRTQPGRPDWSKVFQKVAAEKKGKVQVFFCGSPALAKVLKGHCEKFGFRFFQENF
Chain of Torsin-1A (Homo sapiens) (O14656 whole entry, looked up): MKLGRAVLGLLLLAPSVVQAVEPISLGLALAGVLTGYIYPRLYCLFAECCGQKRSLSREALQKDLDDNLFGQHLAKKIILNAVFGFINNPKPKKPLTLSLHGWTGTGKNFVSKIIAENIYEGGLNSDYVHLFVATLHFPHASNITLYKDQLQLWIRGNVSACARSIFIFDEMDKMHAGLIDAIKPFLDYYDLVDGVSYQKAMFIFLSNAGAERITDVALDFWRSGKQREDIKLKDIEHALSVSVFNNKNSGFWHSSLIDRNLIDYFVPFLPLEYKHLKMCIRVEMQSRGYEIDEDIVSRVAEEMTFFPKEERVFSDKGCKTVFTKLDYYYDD

Turning to `COc1ccc(COC(=O)NN=C2C[C@@H](O)[C@@H](O)[C@@H]3[C@@H]4C(=O)N(c5cccc(Oc6ccccc6)c5)C(=O)[C@@H]4CC[C@H]23)cc1`, the composite z-score is -0.142 in experiment [1]; 0.993 in experiment [6]; -0.0375 in [7]; -0.135 in the experiment with Torsin-1A (Homo sapiens) [8]; -0.144 in the experiment with Torsin-1A (Homo sapiens) [9]; -1.44 in experiment [10]. For the same compound, in experiment [12], the composite z-score worked out at 0.4. The z-score in experiment [2] is -3.56 (inactive); in experiment [3], 0.111 (inactive); in [4], -0.293 (inactive); in experiment [5], 0.505 (inactive); in [11], 0.249 (inactive); in experiment [13] it was 3.48 (inactive). The z-score in [14] was -0.469 (inactive); in experiment [15] it was 1.89 (inactive); in [16], -2.15 (inactive); in experiment [17], 0.0187; in [18] it was -1.26 (inactive); in experiment [19], -1.6 (inactive). Moreover, the z-score in [20] was -1.49.
In the case of `COC(=O)[C@@H]1CC[C@H](C)[C@@H](c2ccc(C)cc2)N1C(=O)c1ccc(C=NO[C@@H](C)c2cc(-c3c(C)cc(C)cc3C)no2)cc1`, the composite z-score in experiment [1] was 0.153; in experiment [6] it was 0.152; in experiment [7] it was -0.0986; with Torsin-1A (Homo sapiens) [8], 1.62; in the experiment with Torsin-1A (Homo sapiens) [9], 0.763; in [10], 0.707. Also, the composite z-score in [12] was -0.242. In addition, the z-score in [2] is -1.31 (inactive); in experiment [3], 0.209 (inactive); in [4] it was -0.0591 (inactive); in experiment [5] it was -0.187 (inactive); in experiment [11], 0.934 (inactive); in experiment [13] it was 1.12 (inactive). The z-score is 0.804 (inactive) in experiment [14]; 0.894 (inactive) in experiment [15]; 0.662 (inactive) in experiment [16]; 0.677 in experiment [17]; 0.564 (inactive) in experiment [18]; 0.945 (inactive) in experiment [19]. Moreover, the z-score in experiment [20] worked out at 0.406.
As to `CC1(C)O[C@H]2O[C@H]([C@H](O)CON=C3[C@H]4CCn5c(=O)n(-c6ccccc6)c(=O)n5[C@H]4[C@H](O)[C@@H]4O[C@H]34)[C@H](O)[C@H]2O1`, the composite z-score in experiment [1] is 0.0179; in experiment [6], 0.0676; in experiment [7] it was -0.154; with Torsin-1A (Homo sapiens) [8], 0.43; with Torsin-1A (Homo sapiens) [9], -0.0174; in experiment [10] it was -0.217. For the same compound, the composite z-score in experiment [12] is -0.0375. For the same compound, the z-score is -0.279 (inactive) in experiment [2]; -0.295 (inactive) in experiment [3]; 0.494 (inactive) in experiment [4]; 0.771 (inactive) in experiment [5]; -0.169 (inactive) in [11]; 0.246 (inactive) in experiment [13]. Besides, the z-score was 0.282 (inactive) in experiment [14]; 0.267 (inactive) in experiment [15]; 0.343 (inactive) in experiment [16]; -0.693 in experiment [17]; 0.197 (inactive) in experiment [18]; 0.0828 (inactive) in [19]. The z-score in experiment [20] is -0.47.
Take `CC(C)=CCCC(C)=CCON=C1C[C@@H](O)[C@@H](O)[C@@H]2[C@@H]3C(=O)N([C@@H](C)c4ccccc4)C(=O)[C@@H]3CC[C@@H]12`: the composite z-score is 0.143 in experiment [1]; 0.242 in experiment [6]; -0.121 in experiment [7]; 0.337 with Torsin-1A (Homo sapiens) [8]; 1.09 with Torsin-1A (Homo sapiens) [9]; 0.672 in experiment [10]. The composite z-score in [12] was determined as 0.0794. Besides, the z-score in experiment [2] was -1.19 (inactive); in experiment [3] it was 0.491 (inactive); in experiment [4] it was -0.834 (inactive); in experiment [5], -0.541 (inactive); in [11], -0.0368 (inactive); in experiment [13], 0.336 (inactive). The z-score in [14] was -0.168 (inactive); in experiment [15], -0.291 (inactive); in [16], 0.183 (inactive); in experiment [17] it was -0.814; in experiment [18], 0.311 (inactive); in [19] it was -0.0815 (inactive). Further, in experiment [20], the z-score was -0.919.
